Consider 40 compounds from ChEMBL document CHEMBL3988442, “University of Dundee, Small-Polar-MMV Screening Library” (2021).

SMILES strings stand for the structures.

The target of the test is AMP-activated protein kinase, AMPK (Homo sapiens) (UniProt P54646+O43741+P54619+Q9UGJ0+Q9Y478+Q13131+Q9UGI9). In words: AMP-dependent Kinase enzyme assay. An in vitro enzyme assay that detects ADP turnover that is directly proportional to AMPK activity. This uses naive AMPK that is activated during the assay with MK-8722. Format: functional. More on the design: scale not given: direction of the effect not stated beside the values. As to conditions: 30 µM.
On to `CCc1cc(N2CCC(NCc3ccc(C)o3)CC2)ncn1`, for which the Percent Effect was 6.83%. With `COCCC(=O)Nc1nc2c(OC)cc(F)cc2s1` the figure was -1.47%.

Turning to `COCCC1CCCCN1C(=O)c1coc(COc2ccccc2F)n1` (stereo not given), the Percent Effect was 12.2%. As for `CCOCCC(=O)N1CCCC(c2cc(C(F)(F)F)[nH]n2)C1` (stereo not given), the figure is 0.822%; as for `Cc1cc(N2CCOC(c3ccc(N(C)C)cn3)C2)nc(N)n1` (stereo not given), 7.96%; as for `CCn1cc(S(=O)(=O)NCc2ccnc(-n3ccnc3)c2)cn1`, -0.563%. With `CCc1nnc(Nc2cc(C)nc(C3CN(C(=O)C(C)C)CCO3)c2)s1` (stereo not given), the Percent Effect was -1.78%. As for `Cc1cncc(C2CCN(Cc3ccc(S(C)(=O)=O)cc3)CC2)n1`, the figure is 5.76%. With `CC(C(=O)N1CCCCC1)N1CCN(c2ncc(Cl)cn2)CC1` (stereo not given) the figure was -3.64%. Turning to `O=S(=O)(NCCCn1cncn1)c1ccc2c(c1)CCCC2`, the Percent Effect stood at 6.33%.

In the case of `O=C(NCc1csc2ccc(Cl)cc12)c1cc2n(n1)CCNC2`, the Percent Effect amounted to 10.6%. `CN(C)CCN(Cc1cccc(F)c1)C(=O)c1ccn(C)c(=O)c1`: the Percent Effect was determined as 9.63%. As for `Cc1ccccc1SCC(=O)Nn1cnnc1`, the figure is 3.33%; as for `O=C(CN1CCC(c2nnc(C(F)(F)F)o2)CC1)NCc1ccccc1`, 0.729%.

With `CC(CNC(=O)c1c[nH]nn1)Oc1ccc(Cl)cc1` (stereo not given), the Percent Effect amounted to 3.24%. As for `Cc1c(C(=O)NCC(C)(C)S(C)(=O)=O)cccc1-c1ccccn1`, the figure is 11.1%; as for `COCC(NC(=O)c1cc(NC(C)=O)ccc1Cl)c1ccnn1C` (stereo not given), -8.6%; as for `O=C(CCn1cncn1)N1CCCC(CO)(CCCc2ccccc2)C1` (stereo not given), 0.934%. On to `Cc1nc(N)c2ccc(C3CCCN3)nc2n1` (stereo not given), for which the Percent Effect was determined as 10.9%. With `CCCc1cc(N(CCOC)CC(F)F)n2ncnc2n1` the figure was 11.5%; with `O=C(Cn1ccc(-c2ccccc2)n1)N1CCN(C(=O)C2CC2)CC1`, -3.88%. With `CN1CCCC(c2cccc(-c3ccccc3F)n2)C1` (stereo not given) the figure was 16.2%; with `CNc1ccc(C2CN(c3cc(C)ncn3)CCO2)nc1` (stereo not given), 10.8%. Take `COC(=O)CSCc1noc(-c2ccc(Cl)cc2)n1`: the Percent Effect is -9.28%. As for `COc1cccc(-c2n[nH]cc2-c2nc(CN3CCCC3)no2)c1`, the figure is -4.34%; as for `CC(C)C(=O)NCCc1nc(-c2ccncc2)n[nH]1`, 10.7%; as for `CC1(C)Cc2nc(C(C)(C)C)ncc2C(NC(=O)C2(N)CC2)C1` (stereo not given), -16.9%.

With `CNc1ccc(C)cc1C(=O)N1CCCC2(CCNC2)C1` (stereo not given), the Percent Effect stood at 10.4%. As for `CC(C)CN1C[C@@H](C(=O)O)C[C@@H](C(=O)NCc2ccncc2)C1`, the figure is -2.13%; as for `COCCNC(=O)NCc1ccc(-n2ccc(C(F)(F)F)n2)cc1`, -8.71%; as for `CCc1oc(C(=O)NCCSc2ncn[nH]2)cc1CN1CCCC1`, 1.9%. Regarding `Cc1n[nH]c(C)c1CCNC(=O)Nc1ccc2c(c1)COC2`, the Percent Effect came to 11.6%.

As to `Cc1ccccc1CC(=O)NCc1cnc(CC2CCN(C)CC2)cn1`, the Percent Effect stood at 4.22%. For `COC(CNC(=O)c1ccc[nH]1)c1cccc(Cl)c1` (stereo not given), the Percent Effect was 1.53%. As for `CNS(=O)(=O)c1ccc(CNC(=O)NCc2cc[nH]n2)cc1`, the figure is 2.83%; as for `Cc1cc(N2CCC3(CCCN(CCO)C3=O)C2)nc(C)c1C#N` (stereo not given), 14.2%; as for `COc1ccc(C(=O)NC2CCN(c3ncccn3)CC2)cc1F`, -7.58%. With `CNC(=O)N1CCOCC1c1c(C)nn(C)c1C` (stereo not given) the figure was -2.45%. As for `CC(Oc1cccc(Cl)c1)C(=O)Nc1cnn(CCN(C)C)c1` (stereo not given), the figure is -7.28%; as for `CN(Cc1nc(C(C)(C)C)no1)C1CCS(=O)(=O)C1` (stereo not given), 2.12%.
